PubChem BioAssay AID2284071 (EPA ToxCast)
Inconclusive results are not listed. Activity calls are given as the source filed them. How the source made its calls: active means hit-call score of the fitted dose curve at least 0.9, where 1 is the maximum; inactive means score below 0.9.

Each compound was assayed against Tyrosine-protein kinase ABL1 (Homo sapiens) (UniProt P00519) (assay: ERF_FR_ENZ_hABL1: Eurofins (ERF) Enzymatic Radiometric [Km ATP] KinaseProfiler LeadHunter Assay for human ABL1 Thymidine Kinase).
Tyrosine-protein kinase ABL1 (Homo sapiens), sequence (P00519 whole entry, looked up): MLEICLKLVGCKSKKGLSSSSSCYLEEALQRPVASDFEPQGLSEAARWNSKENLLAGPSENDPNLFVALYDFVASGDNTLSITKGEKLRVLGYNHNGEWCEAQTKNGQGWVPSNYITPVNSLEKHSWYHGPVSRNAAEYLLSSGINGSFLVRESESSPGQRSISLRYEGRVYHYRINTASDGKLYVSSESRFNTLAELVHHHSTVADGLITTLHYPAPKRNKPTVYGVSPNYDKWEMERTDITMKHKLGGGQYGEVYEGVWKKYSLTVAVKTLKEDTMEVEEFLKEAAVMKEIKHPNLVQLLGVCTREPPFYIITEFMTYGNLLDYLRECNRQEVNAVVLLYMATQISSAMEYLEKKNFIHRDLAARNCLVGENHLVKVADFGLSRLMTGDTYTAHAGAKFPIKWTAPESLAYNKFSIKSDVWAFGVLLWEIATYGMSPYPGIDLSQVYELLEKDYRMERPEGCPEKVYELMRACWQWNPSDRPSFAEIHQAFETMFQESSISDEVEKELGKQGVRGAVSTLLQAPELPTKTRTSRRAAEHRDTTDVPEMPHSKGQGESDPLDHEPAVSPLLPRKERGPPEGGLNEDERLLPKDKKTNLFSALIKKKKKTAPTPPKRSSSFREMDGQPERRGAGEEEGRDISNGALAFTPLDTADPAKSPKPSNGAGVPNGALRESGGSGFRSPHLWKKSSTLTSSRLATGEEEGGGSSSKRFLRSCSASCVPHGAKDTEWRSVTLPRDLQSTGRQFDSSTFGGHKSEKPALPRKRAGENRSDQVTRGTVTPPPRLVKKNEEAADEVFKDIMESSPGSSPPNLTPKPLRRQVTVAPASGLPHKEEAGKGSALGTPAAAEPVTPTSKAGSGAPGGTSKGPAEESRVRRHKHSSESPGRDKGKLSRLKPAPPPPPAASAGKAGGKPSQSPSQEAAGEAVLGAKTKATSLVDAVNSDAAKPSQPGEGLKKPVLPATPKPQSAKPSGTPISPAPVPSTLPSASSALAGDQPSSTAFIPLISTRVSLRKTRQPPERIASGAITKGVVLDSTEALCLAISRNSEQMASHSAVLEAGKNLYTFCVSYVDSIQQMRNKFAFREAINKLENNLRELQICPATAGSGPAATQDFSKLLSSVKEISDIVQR
Procedure: ERF_FR_ENZ_hABL1 is a biochemical, single-readout assay that uses extracted gene-proteins in a cell-free assay. Measurements were taken 0.5 hour after chemical dosing in a 96-well plate. See Abl Human TK Kinase Enzymatic LANCE Assay [Km ATP], Cerep.ERF_FR_ENZ_hABL1 is an assay component calculated from the ERF_FR_ENZ_hABL1 assay. It is designed to measure enzyme activity using a type of enzyme reporter as detected by fluorescence intensity with LANCE technology.Data from the assay component ERF_FR_ENZ_hABL1 was analyzed at the assay endpoint, ERF_FR_ENZ_hABL1, in the positive analysis fitting direction relative to DMSO as the negative control and baseline of activity. Using a type of enzyme reporter, loss-of-signal activity can be used to understand changes in enzymatic activity as they relate to gene ABL1. To generalize the intended target to other relatable targets, this assay endpoint is annotated to the kinase intended target family, where the subfamily is serine/threonine kinase.
ABL (h) is incubated with 8 mM MOPS pH 7.0, 0.2 mM EDTA, 50 uM […], 10 mM Mg Acetate and [g- 33P]- ATP (specific activity and concentration as required). The reaction is initiated by the addition of the Mg/ATP mix. After incubation for 40 minutes at room temperature, the reaction is stopped by the addition of phosphoric acid to a concentration of 0.5%. An aliquot of the reaction is then spotted onto a filter and washed four times for 4 minutes in 0.425% phosphoric acid and once in methanol prior to drying and scintillation counting. Compound should be supplied in 100%DMSO .We require a stock solution at a concentration of at least 50x higher than the Final Assay Concentration of your cpd. A 10mM stock is also acceptable. When ordering fewer than 60 kinase assays,we need 120uL of 50x concentrated stock. For more than 60 assays, we need 420uL of 50xcc stock. Please apply the conversion if you provide 10mM stock solution or compounds in powder form (pre-weighed is required) From 50 cpds supplied as solids, the TAT will be extended.

Structure (SMILES)	AC50	outcome
COc1cc(/C=C/C(=O)CC(=O)/C=C/c2ccc(O)c(OC)c2)ccc1O	1.37 µM (active)	–
O=C(/C=C/c1ccc(O)cc1)CC(=O)/C=C/c1ccc(O)cc1	0.843 µM (active)	–
COc1cc(CCC(=O)CC(=O)CCc2ccc(O)c(OC)c2)ccc1O	–	inactive
